Reference: PubChem BioAssay (NCI)
The panel holds about 79,000 compounds, 15% with a hit somewhere; the sample as a whole holds those more often. Active and inactive are the calls of the source. Rule as the data show it: active = growth inhibition above about 70%; inactive = the rest.

Columns and labels:
[1] = NCI Yeast Anticancer Drug Screen. Data for the rad50 strain (AID 155);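 also: 0% = growth of vehicle-only cultures of the same strain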; settings: S. cerevisiae rad50 strain growth inhibition, stronger effect = higher value
Outline: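 Relative growth inhibition (compound vs vehicle) was measured in yeast with a defined repair-gene alteration.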

[2] = NCI Yeast Anticancer Drug Screen. Data for the mec2-1 strain (AID 157); settings: S. cerevisiae mec2-1 strain, stronger effect = higher value
Outline: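 Strain: mec2-1 (DNA repair/cell cycle alteration). Compound exposure, then growth measured; inhibition expressed relative to vehicle.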

[3] = NCI Yeast Anticancer Drug Screen. Data for the sgs1 mgt1 strain (AID 161);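 also: 0% = growth of cultures given vehicle only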; settings: S. cerevisiae sgs1 mgt1 strain, stronger effect = higher value
Outline: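 Read-out: growth inhibition vs vehicle controls. Cells: mutant yeast strain deficient in DNA damage repair.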

[4] = NCI Yeast Anticancer Drug Screen. Data for the cln2 rad14 strain (AID 165);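 also: 0% = growth equal to vehicle treated cultures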; settings: S. cerevisiae cln2 rad14 strain, stronger effect = higher value
Outline: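 Compounds are applied to the cln2 rad14 yeast strain, and growth is then compared with that of vehicle-treated cultures to give inhibition.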

[5] = NCI Yeast Anticancer Drug Screen. Data for the bub3 strain (AID 167); settings: S. cerevisiae bub3 mutant strain, stronger effect = higher value
Outline: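 Screening used yeast with an engineered genetic alteration affecting cell cycle control. Compound-exposed cultures were compared with vehicle cultures, and reduced growth was taken as inhibition.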

[6] = NCI Yeast Anticancer Drug Screen. Data for the mlh1 rad18 strain (AID 175); settings: S. cerevisiae mlh1 rad18 strain growth inhibition, stronger effect = higher value
Outline: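 Read-out is yeast growth inhibition, calculated against vehicle-only controls. The compound was applied to a strain engineered with DNA damage repair alterations.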

[7] = at 5.0 µM (retest, dose inferred, filed as 0.5)
[8] = at 50.0 µM (retest, dose inferred, filed as 5.0)

Measured: growth inhibition

C[AsH](C)CC[AsH](C)C.C[AsH](C)CC[AsH](C)C.C[AsH](C)CC[AsH](C)C.[Ni]
active: [1]; [7] 79% | [1]; [8] 98% | [1]; at 50.0 µM 96.9% | [2]; [8] 99% | [2]; at 50.0 µM 95% | [3]; [7] 93% | [3]; [8] 99% | [3]; at 50.0 µM 96.7% | [4]; [7] 74% | [4]; [8] 97% | [4]; at 50.0 µM 93.5% | [5]; [8] 99% | [5]; at 50.0 µM 96.5% | [6]; [8] 99% | [6]; at 50.0 µM 96.5%
inactive: [2]; [7] 51% | [5]; [7] 68% | [6]; [7] 56%

CCSc1nc(=[N+]2CCCC2)ss1
inactive: [1]; [7] 33% | [2]; [7] 25% | [3]; [7] 36% | [4]; [7] 29% | [5]; [7] 17% | [6]; [7] 44%
active: [1]; [8] 99% | [1]; at 50.0 µM 98.5% | [2]; [8] 100% | [2]; at 50.0 µM 97.5% | [3]; [8] 99% | [3]; at 50.0 µM 98.8% | [4]; [8] 100% | [4]; at 50.0 µM 81.7% | [5]; [8] 100% | [5]; at 50.0 µM 89.3% | [6]; [8] 99% | [6]; at 50.0 µM 97%

[C-]#[O+].[C-]#[O+].[C-]#[O+].[C-]#[O+].[C-]#[O+].[Mo+2].[Mo+4].[c-]1[c-][c-][cH-][c-]1.[c-]1[c-][c-][cH-][c-]1.c1ccc([PH+](CC[PH+](c2ccccc2)c2ccccc2)c2ccccc2)cc1
inactive: [4]; [7] 60%
active: [1]; [7] 82% | [1]; [8] 98% | [1]; at 50.0 µM 90.5% | [2]; [7] 73% | [2]; [8] 99% | [2]; at 50.0 µM 93% | [3]; [7] 91% | [3]; [8] 98% | [3]; at 50.0 µM 92.3% | [4]; [8] 98% | [4]; at 50.0 µM 92% | [5]; [7] 84% | [5]; [8] 98% | [5]; at 50.0 µM 92.3% | [6]; [7] 79% | [6]; [8] 98% | [6]; at 50.0 µM 90.5%

COc1cc(OC)c(/C=C(\C)[N+](=O)[O-])cc1Br
inactive: [1]; [7] 1% | [1]; [8] 1% | [2]; [7] 3% | [2]; [8] 3% | [3]; [7] 2% | [3]; [8] -16% | [4]; [7] 3% | [4]; [8] 0% | [4]; at 50.0 µM 66.2% | [5]; [7] -1% | [5]; [8] 0% | [6]; [7] 2% | [6]; [8] 1%
active: [1]; at 50.0 µM 96.5% | [2]; at 50.0 µM 84.9% | [3]; at 50.0 µM 88% | [5]; at 50.0 µM 92.2% | [6]; at 50.0 µM 98.7%

CCCCCCCCCCCCCCCC[N+](C)(C)CCOS(C)(=O)=O
active: [1]; [7] 99% | [1]; [8] 98% | [1]; at 50.0 µM 91.2% | [2]; [7] 99% | [2]; [8] 99% | [2]; at 50.0 µM 90.4% | [3]; [7] 99% | [3]; [8] 99% | [3]; at 50.0 µM 90.3% | [4]; [7] 93% | [4]; [8] 99% | [4]; at 50.0 µM 86.5% | [5]; [7] 99% | [5]; [8] 99% | [5]; at 50.0 µM 92.4% | [6]; [7] 98% | [6]; [8] 98% | [6]; at 50.0 µM 92.3%
